# From PMC7862700, “An all-to-all approach to the identification of sequence-specific readers for epigenetic DNA modifications on cytosine”
# What was measured:
# Assay in all cases: DAPPL (digital affinity profiling via proximity ligation, sequencing); 10 mM Tris-HCl pH 7.5, 50 mM NaCl, 1 mM DTT, 4% glycerol, room temperature, 30 min; GST-TFs on glutathione beads, 16-mer random dsDNA library, 0.1% formaldehyde crosslink after washing; high values mean tight binding
# FLI1 = target: T1, FLI1 (Homo sapiens, UniProt Q01543 1-452); conditions: protein: recombinant; tags: N-terminal GST; dsDNA, one strand shown
# T1 sequence: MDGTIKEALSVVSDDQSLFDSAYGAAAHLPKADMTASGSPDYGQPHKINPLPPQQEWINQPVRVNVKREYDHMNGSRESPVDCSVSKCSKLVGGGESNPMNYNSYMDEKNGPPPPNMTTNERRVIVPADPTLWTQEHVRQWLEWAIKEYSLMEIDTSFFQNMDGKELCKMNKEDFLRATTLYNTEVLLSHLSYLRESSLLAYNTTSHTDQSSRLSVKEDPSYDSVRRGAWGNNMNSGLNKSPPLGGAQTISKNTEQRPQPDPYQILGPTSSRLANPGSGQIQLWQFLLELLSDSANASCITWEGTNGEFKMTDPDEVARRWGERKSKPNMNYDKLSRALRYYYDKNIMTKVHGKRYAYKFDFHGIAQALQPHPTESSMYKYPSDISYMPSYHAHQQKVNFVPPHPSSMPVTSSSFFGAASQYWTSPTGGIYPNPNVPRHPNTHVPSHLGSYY
# In short: (§1)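 Binding signal is defined as a hexamer's read frequency for one factor over its frequency for the tag-only sample. To obtain reads, GST-fused human transcription factors were expressed in yeast, captured on glutathione beads, barcoded with DNA and pooled with that sample. Pools met 200 nmole of a 16-mer random double-stranded DNA library in Tris/NaCl/DTT/glycerol buffer for 30 min at room temperature before washing, 0.1% formaldehyde crosslinking, proximity ligation (BsaI/T4 ligase, 1 h, 37 °C), PCR and Illumina NextSeq500 sequencing.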
# ELK1 = target: T2, ELK1 (Homo sapiens, UniProt P19419 1-428); conditions: protein: recombinant; tags: N-terminal GST; dsDNA, one strand shown
# T2 sequence: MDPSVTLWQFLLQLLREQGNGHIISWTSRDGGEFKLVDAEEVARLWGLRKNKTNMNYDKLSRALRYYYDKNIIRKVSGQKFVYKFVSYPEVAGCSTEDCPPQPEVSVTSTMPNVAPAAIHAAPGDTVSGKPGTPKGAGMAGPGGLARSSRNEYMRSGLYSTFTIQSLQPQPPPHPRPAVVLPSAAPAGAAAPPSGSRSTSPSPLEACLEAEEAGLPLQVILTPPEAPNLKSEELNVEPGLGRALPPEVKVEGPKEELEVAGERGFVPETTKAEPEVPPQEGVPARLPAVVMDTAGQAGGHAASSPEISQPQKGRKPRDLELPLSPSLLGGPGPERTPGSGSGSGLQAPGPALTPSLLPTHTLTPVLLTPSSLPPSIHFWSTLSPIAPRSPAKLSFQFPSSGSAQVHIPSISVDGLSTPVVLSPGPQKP
# In short: as §1
# GABPA = target: T3, GABPA (Homo sapiens, UniProt Q06546 1-454); conditions: protein: recombinant; tags: N-terminal GST; dsDNA, one strand shown
# T3 sequence: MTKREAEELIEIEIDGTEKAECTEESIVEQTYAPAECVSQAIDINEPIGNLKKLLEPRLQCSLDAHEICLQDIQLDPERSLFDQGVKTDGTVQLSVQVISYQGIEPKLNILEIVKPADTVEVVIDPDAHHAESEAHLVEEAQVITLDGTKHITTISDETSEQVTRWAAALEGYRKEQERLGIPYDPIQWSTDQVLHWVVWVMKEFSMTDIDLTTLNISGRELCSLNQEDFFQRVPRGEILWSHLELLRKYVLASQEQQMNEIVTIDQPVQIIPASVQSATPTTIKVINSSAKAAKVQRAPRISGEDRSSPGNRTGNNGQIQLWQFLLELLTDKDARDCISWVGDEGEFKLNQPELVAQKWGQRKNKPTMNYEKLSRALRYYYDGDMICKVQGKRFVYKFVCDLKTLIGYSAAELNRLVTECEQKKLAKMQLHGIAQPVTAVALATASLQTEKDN
# In short: as §1
# ERG = target: T4, ERG (Homo sapiens, UniProt P11308 1-479); conditions: protein: recombinant; tags: N-terminal GST; dsDNA, one strand shown
# T4 sequence: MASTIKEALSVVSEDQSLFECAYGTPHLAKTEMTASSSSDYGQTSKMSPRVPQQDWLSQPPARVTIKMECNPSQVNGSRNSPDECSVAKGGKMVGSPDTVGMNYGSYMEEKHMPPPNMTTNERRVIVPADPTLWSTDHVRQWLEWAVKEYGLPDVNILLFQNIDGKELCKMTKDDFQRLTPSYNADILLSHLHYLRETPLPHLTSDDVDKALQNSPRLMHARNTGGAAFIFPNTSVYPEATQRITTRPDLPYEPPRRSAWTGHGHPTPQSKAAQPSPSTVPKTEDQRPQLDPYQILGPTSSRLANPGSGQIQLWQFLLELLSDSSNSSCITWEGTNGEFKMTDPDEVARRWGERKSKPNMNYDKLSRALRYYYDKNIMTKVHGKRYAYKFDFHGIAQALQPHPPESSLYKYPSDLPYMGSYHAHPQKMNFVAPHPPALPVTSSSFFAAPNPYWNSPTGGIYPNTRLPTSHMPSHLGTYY
# In short: as §1
# ELF1 = ELF1 (Homo sapiens, UniProt P32519 1-619); conditions: protein: recombinant; tags: N-terminal GST; dsDNA, one strand shown
# Sequence of ELF1 (P32519 whole entry): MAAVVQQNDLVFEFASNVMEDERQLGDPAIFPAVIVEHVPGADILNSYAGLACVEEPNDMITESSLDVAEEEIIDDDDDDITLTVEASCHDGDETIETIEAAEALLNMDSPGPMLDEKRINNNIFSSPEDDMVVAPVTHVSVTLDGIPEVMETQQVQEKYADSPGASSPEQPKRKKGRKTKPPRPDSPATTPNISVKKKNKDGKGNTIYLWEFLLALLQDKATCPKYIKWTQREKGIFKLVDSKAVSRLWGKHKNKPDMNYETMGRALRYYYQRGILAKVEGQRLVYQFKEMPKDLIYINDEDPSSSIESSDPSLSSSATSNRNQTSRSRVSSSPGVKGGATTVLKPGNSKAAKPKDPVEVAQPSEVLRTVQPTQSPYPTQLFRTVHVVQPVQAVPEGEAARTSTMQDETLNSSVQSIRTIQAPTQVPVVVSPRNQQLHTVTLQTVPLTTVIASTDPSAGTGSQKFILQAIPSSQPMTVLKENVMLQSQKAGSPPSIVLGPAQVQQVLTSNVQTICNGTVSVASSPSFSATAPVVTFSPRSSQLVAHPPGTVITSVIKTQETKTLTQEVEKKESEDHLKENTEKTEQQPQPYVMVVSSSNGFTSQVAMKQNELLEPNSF
# In short: as §1
# EHF = target: T5, EHF (Homo sapiens, UniProt Q9NZC4 1-300); conditions: protein: recombinant; tags: N-terminal GST; dsDNA, one strand shown
# T5 sequence: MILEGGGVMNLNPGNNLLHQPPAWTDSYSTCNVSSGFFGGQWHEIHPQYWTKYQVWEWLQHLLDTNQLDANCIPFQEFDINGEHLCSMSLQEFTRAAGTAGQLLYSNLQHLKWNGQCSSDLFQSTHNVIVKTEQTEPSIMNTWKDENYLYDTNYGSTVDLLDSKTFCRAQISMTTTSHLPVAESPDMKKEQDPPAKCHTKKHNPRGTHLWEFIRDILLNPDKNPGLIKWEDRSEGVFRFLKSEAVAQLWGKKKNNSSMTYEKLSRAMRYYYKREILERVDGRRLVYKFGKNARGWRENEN
# In short: as §1
# SPI1 = SPI1 (Homo sapiens, UniProt P17947 1-270); conditions: protein: recombinant; tags: N-terminal GST; dsDNA, one strand shown
# In short: as §1
# SPIB = SPIB (Homo sapiens, UniProt Q01892 1-262); conditions: protein: recombinant; tags: N-terminal GST; dsDNA, one strand shown
# Sequence of SPIB (Q01892 whole entry): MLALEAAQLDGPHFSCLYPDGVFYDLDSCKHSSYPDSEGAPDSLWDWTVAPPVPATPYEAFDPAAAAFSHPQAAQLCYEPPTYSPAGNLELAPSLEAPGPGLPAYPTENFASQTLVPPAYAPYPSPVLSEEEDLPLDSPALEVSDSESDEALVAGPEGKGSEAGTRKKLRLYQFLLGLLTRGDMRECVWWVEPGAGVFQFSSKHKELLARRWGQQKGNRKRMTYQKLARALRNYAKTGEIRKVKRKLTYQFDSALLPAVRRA
# In short: as §1
# ELK3 = target: T6, ELK3 (Homo sapiens, UniProt P41970 1-407); conditions: protein: recombinant; tags: N-terminal GST; dsDNA, one strand shown
# T6 sequence: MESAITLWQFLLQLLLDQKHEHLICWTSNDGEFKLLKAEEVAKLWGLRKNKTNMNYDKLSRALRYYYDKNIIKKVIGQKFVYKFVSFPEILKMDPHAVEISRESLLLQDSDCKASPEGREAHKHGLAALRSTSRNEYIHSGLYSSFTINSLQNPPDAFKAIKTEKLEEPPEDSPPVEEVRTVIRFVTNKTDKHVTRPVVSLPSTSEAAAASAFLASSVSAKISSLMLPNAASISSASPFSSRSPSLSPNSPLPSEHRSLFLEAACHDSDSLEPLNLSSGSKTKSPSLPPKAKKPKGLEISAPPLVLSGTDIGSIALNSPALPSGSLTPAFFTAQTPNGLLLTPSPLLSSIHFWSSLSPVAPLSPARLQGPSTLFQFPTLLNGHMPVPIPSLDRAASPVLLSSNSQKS
# In short: as §1
# FEV = target: T7, FEV (Homo sapiens, UniProt Q99581 1-238); conditions: protein: recombinant; tags: N-terminal GST; dsDNA, one strand shown
# T7 sequence: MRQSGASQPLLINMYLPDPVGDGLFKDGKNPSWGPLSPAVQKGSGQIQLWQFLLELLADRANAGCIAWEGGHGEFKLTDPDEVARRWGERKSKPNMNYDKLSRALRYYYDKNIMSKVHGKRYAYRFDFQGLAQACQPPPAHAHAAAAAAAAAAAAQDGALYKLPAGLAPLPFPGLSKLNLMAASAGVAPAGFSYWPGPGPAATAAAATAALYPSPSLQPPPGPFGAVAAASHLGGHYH
# In short: as §1
# ETV5 = ETV5 (Homo sapiens, UniProt P41161 1-510); conditions: protein: recombinant; tags: N-terminal GST; dsDNA, one strand shown
# Sequence of ETV5 (P41161 whole entry): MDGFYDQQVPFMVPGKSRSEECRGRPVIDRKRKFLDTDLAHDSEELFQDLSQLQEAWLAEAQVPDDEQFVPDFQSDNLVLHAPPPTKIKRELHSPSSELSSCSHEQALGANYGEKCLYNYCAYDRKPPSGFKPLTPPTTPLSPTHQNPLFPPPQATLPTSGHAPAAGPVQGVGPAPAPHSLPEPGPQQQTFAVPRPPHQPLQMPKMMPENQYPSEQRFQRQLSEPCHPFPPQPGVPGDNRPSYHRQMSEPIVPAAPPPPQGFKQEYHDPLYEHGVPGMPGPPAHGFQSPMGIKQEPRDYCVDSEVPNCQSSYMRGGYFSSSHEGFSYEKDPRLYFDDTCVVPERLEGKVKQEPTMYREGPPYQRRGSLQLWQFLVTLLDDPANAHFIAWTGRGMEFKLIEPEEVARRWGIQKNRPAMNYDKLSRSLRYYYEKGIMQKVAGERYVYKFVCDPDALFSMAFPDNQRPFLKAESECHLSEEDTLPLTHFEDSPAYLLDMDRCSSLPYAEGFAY
# In short: as §1
# HSF1 = HSF1 (Homo sapiens, UniProt Q00613 1-529); conditions: protein: recombinant; tags: N-terminal GST; chain copies: 3; dsDNA, one strand shown
# Sequence of HSF1 (Q00613 whole entry): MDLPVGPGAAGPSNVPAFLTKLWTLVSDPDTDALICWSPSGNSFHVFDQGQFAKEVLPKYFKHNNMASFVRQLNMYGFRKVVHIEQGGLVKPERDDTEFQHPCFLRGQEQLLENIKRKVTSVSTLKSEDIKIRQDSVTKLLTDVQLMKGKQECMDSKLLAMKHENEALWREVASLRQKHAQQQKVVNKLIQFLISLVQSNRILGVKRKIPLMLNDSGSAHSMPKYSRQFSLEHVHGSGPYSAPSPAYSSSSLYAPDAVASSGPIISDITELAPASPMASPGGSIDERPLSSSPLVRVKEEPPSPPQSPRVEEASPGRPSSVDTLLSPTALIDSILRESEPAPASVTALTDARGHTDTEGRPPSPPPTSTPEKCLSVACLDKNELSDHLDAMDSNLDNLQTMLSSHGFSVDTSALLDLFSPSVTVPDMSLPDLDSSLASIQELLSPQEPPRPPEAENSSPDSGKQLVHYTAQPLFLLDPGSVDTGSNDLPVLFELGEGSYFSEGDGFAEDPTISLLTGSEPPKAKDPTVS
# In short: as §1
# SPIC = target: T8, SPIC (Homo sapiens, UniProt Q8N5J4 1-248); conditions: protein: recombinant; tags: N-terminal GST; dsDNA, one strand shown
# T8 sequence: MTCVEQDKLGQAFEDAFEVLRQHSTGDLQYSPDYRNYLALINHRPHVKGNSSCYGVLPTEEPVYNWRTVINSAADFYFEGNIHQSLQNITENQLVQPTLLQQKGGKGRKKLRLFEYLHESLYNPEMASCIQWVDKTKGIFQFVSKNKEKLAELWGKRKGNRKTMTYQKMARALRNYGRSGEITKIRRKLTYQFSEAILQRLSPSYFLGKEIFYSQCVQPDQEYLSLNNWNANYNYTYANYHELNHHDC
# In short: as §1
# ELF4 = ELF4 (Homo sapiens, UniProt Q99607 1-663); conditions: protein: recombinant; tags: N-terminal GST; dsDNA, one strand shown
# Sequence of ELF4 (Q99607 whole entry): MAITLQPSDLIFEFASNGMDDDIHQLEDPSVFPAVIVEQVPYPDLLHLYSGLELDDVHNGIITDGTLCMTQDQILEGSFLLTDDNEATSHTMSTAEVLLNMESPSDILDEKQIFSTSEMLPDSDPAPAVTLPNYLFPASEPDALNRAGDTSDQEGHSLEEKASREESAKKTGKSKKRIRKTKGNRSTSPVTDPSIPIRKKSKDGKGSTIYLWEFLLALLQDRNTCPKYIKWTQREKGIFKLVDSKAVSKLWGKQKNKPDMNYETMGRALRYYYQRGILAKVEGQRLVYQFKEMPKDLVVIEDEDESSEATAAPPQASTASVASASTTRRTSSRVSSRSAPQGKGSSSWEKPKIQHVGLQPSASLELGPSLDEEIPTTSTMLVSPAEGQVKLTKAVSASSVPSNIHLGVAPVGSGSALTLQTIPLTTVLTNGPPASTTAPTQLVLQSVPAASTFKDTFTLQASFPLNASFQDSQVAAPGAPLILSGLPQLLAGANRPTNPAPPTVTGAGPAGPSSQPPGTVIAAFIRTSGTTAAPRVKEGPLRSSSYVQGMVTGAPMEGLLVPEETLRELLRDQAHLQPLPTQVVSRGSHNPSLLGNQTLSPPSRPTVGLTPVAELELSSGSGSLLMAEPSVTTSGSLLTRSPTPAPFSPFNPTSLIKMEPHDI
# In short: as §1
# ELK4 = target: T9, ELK4 (Homo sapiens, UniProt P28324-2 1-405); conditions: protein: recombinant; tags: N-terminal GST; dsDNA, one strand shown
# T9 sequence: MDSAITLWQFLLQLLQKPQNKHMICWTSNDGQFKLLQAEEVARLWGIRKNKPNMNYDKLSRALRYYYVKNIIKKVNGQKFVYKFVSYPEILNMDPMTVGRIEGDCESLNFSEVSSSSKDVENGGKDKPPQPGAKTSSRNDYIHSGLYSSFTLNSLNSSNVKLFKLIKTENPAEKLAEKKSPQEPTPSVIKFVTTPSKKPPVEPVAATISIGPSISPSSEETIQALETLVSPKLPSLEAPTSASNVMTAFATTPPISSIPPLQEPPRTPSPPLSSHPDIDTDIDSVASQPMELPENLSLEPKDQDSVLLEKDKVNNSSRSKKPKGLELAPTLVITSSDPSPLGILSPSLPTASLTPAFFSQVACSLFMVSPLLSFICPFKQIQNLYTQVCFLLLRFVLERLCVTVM
# In short: as §1
# ETV2 = target: T10, ETV2 (Homo sapiens, UniProt O00321 1-342); conditions: protein: recombinant; tags: N-terminal GST; dsDNA, one strand shown
# T10 sequence: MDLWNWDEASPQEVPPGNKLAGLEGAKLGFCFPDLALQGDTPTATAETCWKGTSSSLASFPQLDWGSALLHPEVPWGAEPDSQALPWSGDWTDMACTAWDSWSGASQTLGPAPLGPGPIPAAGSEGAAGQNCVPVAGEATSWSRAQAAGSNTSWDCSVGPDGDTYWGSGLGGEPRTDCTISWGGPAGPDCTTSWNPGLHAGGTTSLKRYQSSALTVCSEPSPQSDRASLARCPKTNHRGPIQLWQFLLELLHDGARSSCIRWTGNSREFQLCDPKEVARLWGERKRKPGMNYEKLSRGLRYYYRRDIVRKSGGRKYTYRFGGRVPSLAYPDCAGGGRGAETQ
# In short: as §1
# ELF3 = target: T11, ELF3 (Homo sapiens, UniProt P78545 1-371); conditions: protein: recombinant; tags: N-terminal GST; dsDNA, one strand shown
# T11 sequence: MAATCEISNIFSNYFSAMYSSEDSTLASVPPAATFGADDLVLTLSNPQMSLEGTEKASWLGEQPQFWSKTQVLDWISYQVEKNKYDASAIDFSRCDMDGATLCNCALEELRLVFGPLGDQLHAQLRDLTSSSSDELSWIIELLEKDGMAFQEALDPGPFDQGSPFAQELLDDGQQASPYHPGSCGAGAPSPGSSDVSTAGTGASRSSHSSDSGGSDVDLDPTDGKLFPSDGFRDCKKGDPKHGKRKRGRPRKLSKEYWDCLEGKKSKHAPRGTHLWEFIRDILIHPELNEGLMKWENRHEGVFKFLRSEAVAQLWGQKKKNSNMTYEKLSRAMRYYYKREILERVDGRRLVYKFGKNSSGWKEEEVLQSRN
# In short: as §1
# CRX = CRX (Homo sapiens, UniProt O43186 1-299); conditions: protein: recombinant; tags: N-terminal GST; dsDNA, one strand shown
# Sequence of CRX (O43186 whole entry): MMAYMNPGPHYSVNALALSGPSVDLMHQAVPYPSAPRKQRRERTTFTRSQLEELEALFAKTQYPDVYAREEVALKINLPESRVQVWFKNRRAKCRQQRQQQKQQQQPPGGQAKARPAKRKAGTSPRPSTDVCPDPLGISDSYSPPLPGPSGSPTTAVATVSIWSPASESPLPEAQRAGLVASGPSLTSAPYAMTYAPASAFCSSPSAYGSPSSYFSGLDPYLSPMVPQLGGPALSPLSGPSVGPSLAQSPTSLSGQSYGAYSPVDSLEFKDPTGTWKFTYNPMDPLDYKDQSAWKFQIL
# In short: as §1
# ETV1 = ETV1 (Homo sapiens, UniProt P50549 1-477); conditions: protein: recombinant; tags: N-terminal GST; dsDNA, one strand shown
# Sequence of ETV1 (P50549 whole entry): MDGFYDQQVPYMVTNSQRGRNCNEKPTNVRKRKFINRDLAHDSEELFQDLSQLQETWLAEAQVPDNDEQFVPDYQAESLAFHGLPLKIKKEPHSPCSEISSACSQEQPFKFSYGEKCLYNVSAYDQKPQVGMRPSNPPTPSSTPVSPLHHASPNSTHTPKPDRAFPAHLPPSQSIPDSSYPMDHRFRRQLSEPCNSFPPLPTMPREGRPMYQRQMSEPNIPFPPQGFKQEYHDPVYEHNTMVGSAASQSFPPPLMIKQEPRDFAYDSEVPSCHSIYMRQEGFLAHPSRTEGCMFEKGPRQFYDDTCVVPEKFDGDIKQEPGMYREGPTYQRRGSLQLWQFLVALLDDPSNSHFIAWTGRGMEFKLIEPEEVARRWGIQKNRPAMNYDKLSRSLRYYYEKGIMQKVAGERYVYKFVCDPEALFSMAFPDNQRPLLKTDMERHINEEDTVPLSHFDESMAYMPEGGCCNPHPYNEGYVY
# In short: as §1
sequence,measurement,setting,value
CTGCTG,binding signal,FLI1,"1.15 fold enrichment (6-mer frequency, TF over GST control)"
same,binding signal,ELK1,"1.26 fold enrichment (6-mer frequency, TF over GST control)"
same,binding signal,GABPA,"1.27 fold enrichment (6-mer frequency, TF over GST control)"
same,binding signal,ERG,"1.11 fold enrichment (6-mer frequency, TF over GST control)"
same,binding signal,ELF1,"1.4 fold enrichment (6-mer frequency, TF over GST control)"
same,binding signal,EHF,"1.39 fold enrichment (6-mer frequency, TF over GST control)"
same,binding signal,SPI1,"1.24 fold enrichment (6-mer frequency, TF over GST control)"
same,binding signal,SPIB,"1.04 fold enrichment (6-mer frequency, TF over GST control)"
same,binding signal,ELK3,"1.3 fold enrichment (6-mer frequency, TF over GST control)"
same,binding signal,FEV,"1.25 fold enrichment (6-mer frequency, TF over GST control)"
same,binding signal,ETV5,"1.25 fold enrichment (6-mer frequency, TF over GST control)"
same,binding signal,HSF1,"1.09 fold enrichment (6-mer frequency, TF over GST control)"
same,binding signal,SPIC,"1.47 fold enrichment (6-mer frequency, TF over GST control)"
same,binding signal,ELF4,"1.25 fold enrichment (6-mer frequency, TF over GST control)"
same,binding signal,ELK4,"1.27 fold enrichment (6-mer frequency, TF over GST control)"
same,binding signal,ETV2,"1.05 fold enrichment (6-mer frequency, TF over GST control)"
same,binding signal,ELF3,"1.13 fold enrichment (6-mer frequency, TF over GST control)"
same,binding signal,CRX,"1.01 fold enrichment (6-mer frequency, TF over GST control)"
same,binding signal,ETV1,"1.17 fold enrichment (6-mer frequency, TF over GST control)"
